# VP16 counter: inhibits Gal4-VP16 luciferase reporter, ROR gamma counter-screen; Drosophila S2 Gal4-VP16 UAS-luciferase, luminescence, 20 h; Potency, µM (highest dose often 53.6 µM), for inactives: at the highest dose activity, negative = inhibition, actives largely listed as inhibitors; actives 3.5% (n = 310,000);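 further: Gal4-VP16 expression switched on by copper sulfate through the metallothionein promoter; nearly all actives have a fitted effect of over 50% in size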
# RORgamma inh: inhibitors of mouse ROR gamma transcriptional activity; P51450; Drosophila S2 Gal4-RORgamma UAS-luciferase reporter, 20 h; Potency, µM (titrated, usually from 53.6 µM), without a hit: at the top dose activity change, negative = inhibition, actives largely listed as inhibitors; actives 5.4% (n = 310,000); AID 2551; further: nearly all actives have a fitted effect of over 60% in size
# Target sequence (P51450 whole entry, looked up, the tested form may be a part): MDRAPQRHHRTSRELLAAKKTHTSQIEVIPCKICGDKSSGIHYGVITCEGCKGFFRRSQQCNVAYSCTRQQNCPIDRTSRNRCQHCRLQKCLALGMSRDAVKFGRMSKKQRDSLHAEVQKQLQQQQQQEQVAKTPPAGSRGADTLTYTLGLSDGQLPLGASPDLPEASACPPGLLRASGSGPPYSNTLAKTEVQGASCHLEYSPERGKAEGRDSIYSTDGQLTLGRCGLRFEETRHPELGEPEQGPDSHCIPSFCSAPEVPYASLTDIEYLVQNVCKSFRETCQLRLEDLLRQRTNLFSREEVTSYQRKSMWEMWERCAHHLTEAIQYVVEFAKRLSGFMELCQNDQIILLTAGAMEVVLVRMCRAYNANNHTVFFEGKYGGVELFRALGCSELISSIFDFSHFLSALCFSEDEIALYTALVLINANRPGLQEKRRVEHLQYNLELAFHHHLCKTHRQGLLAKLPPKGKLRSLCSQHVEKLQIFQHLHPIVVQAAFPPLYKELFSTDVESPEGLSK
#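 Schneider cells (Drosophila), stable Gal4 DBD–ROR gamma + UAS-luc; 1 hr cmpd preincubation; Cu2+ induction 700 uM final; 20 hr ambient; luminescence.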
# Luc counter: counter-screen: inhibitors of Kinase-Glo firefly luciferase; Q27757; Kinase-Glo luciferase, ATP luminescence, 8 min; Potency, µM (titrated, usually from 38.3 µM), for the others: top-dose activity change, negative = inhibition, most hits filed as inhibitors; actives 0.28% (n = 200,000); AID 1379; further: nearly all actives have a fitted effect of over 60% in size
#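 Inhibition of Kinase-Glo luciferase light generation was assessed at 10 uM ATP in pH 7.2 imidazole buffer, with luminescence measured after eight minutes at ambient temperature.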
# * hit, by the source's call; ? = inconclusive; · = no result shown; [ ] = dose if it differs, or a comment. A selection: hits, their analogues and other compounds. The true share with any hit is near 6.4%. The call rests on the fitted dose curve; in most records, active means well fitted curve in the direction sought with a large enough effect; inconclusive means small, poorly fitted or top-dose-only effect, or another doubt; inactive means no such curve, though single readings can be large; an effect the other way counts as inactive or inconclusive. On the % scale 0 is the no-effect control and ±100 the full control effect; potency means the concentration at half of the fitted maximal effect.
SMILES,VP16 counter,RORgamma inh,Luc counter
CC1(C)Oc2ccc(C(=O)NN)cc2NC1=O,4.1%,-44.4%,0.8%
CC(Oc1ccc(Br)cc1)C(=O)NCc1cccnc1 (stereo not drawn),·,·,-1.5%
COC(=O)CC1=NN(c2nc3ccccc3s2)C(=O)/C1=C/N(C)C,-12.6%[10 µM],-25.4%,5.1%
COc1ccc(OCC(O)CNC(=O)c2sccc2Cl)cc1 (stereo not drawn),23.0%,19.8%,·
O=c1[nH]c2c(oc3ccccc32)c(=O)n1Cc1ccccc1,14.2%,0.3%,·
COc1cc2[nH]c(=S)nc(NCc3cccnc3)c2cc1OC,-5.5%,0.6%,·
CCOc1ccc(C(=O)N/N=C/c2cc(Cl)ccc2[N+](=O)[O-])cc1,5.62µM*,?,1.1%
CCCCc1ccc(NC(=O)CSC2=NN3CCCC(=O)N=C3S2)cc1,-11.6%,39.8%,·
CN(Cc1ccccc1)C(=O)[C@H](Cc1ccc2ccccc2c1)NC(=O)[C@@H]1C[C@@H](O)CN1C(=O)c1cn(C)c2ccccc12,-6.4%,32.0%,1.6%[39.9 µM]
CCCOC(=O)NCCCN(C)C,-1.2%,12.6%,·
C=CCN(CC=C)S(=O)(=O)c1ccc(C(=O)Nc2nnc(COC)o2)cc1,7.08µM*,2µM*,1.2%
COc1ccc(NC(=O)NCc2ccccn2)cc1OC,4.1%,-40.8%,1.7%
CCOc1ccc(Nc2cc(Nc3ccccc3OCC)nc(C=C(C#N)C#N)n2)cc1,-0.7%,2.2%,·
Cn1nc(C(C)(C)C)cc1C(=O)NCc1cc(F)cc2c1OCOC2,3.55µM*,?,·
O=S(=O)(NC(=S)c1ccccc1)c1ccc(F)cc1,?,11.2µM*,·
O=C(CSc1ncn[nH]1)N1CCOCC1,-5.6%,2.1%,0.3%
O=C(c1cc(C(F)(F)F)cc(C(F)(F)F)c1)N1CCC2(CC1)CN(c1ccccn1)C2,15.8µM*,-37.9%,-0.1%
C=CCN1C(=O)C(CC(C)C)NC1=S (stereo not drawn),-17.2%,-28.8%,1.2%[39.9 µM]
Fc1ccc(F)c(C2=NNC(=Nc3ccccc3F)SC2)c1,?,?,-17.4%
CCOC(=O)Cc1cc(=O)n2[nH]c(C)c(-c3ccc(Cl)cc3)c2n1,?,11.2µM*,-3.6%
Cc1noc(C)c1C(=O)N1CCC[C@@]2(CCN(c3ncccn3)C2)C1,12.5%,-2.0%,0.2%
COc1ccc2c(c1)O[C@H](c1ccc3c(c1)OCO3)[C@@H](OC(=O)NS(=O)(=O)c1ccc(C)cc1)C2=O,2.5%,4.0%,-3.2%
Cc1ccccc1OCCCCc1c(C)n[nH]c1C,12.6µM*,?,-2.2%
CCc1nnc(NC(=O)CSc2nnc(Cc3ccccc3)n2Cc2ccccc2)s1,0.1%,10.9%,-4.8%
CCOC(=O)CSC1=C(C#N)C(c2ccc(OC)cc2)C2=C(CC(C)(C)CC2=O)N1 (stereo not drawn),20µM*,?,5.9%
SMILES,VP16 counter,RORgamma inh,Luc counter
Cc1ccc(C(=O)N2CCOCC2)c(F)c1F,?,-1.3%,0.2%
Cc1noc(C)c1CSc1nc2ccccc2n1CCc1ccccc1,?,7.08µM*,-2.3%
COc1ccc(CCN2CC(C(=O)NCc3ccc(F)cc3)CC2=O)cc1OC (stereo not drawn),0.8%,?,·
CC(=O)c1cc(C#N)c(N2CCCC2)nc1C,-6.6%,-4.5%,-2.1%
Cc1cccc(CNc2ncnc3ccc(-c4c(C)noc4C)cc23)c1,13.2%,2µM*,-2.5%
Cc1cccc(C)c1OCCCCc1c(C)n[nH]c1C,?,17.8µM*,-2.4%
COc1ccc(-c2ccc3c(n2)CCCN3C[C@H](O)CN2CCCc3nc(-c4ccc(Br)cc4)ccc32)cc1,0.6%[10 µM],16.6%[10 µM],·
COc1ccc(/C(C)=N/Nc2nc3ccccc3nc2C)cc1OC,?,4.47µM*,·
O=C(/C=C/c1c(Cl)cccc1Cl)NCCc1ccccc1,-3.8%,-5.4%,7.5%
O=C(CC1C(=O)NCCN1Cc1c(F)cccc1Cl)NCCCOc1cccnc1 (stereo not drawn),-3.0%,11.6%,·
COc1cc2ccccc2cc1C(=O)NC(=S)Nc1cc(C(=O)O)ccc1C,-12.9%,17.6%,-0.3%
COc1ccc(/C=N\NC(=O)C2=NNC(=O)C2C)cc1 (stereo not drawn),3.16µM*,12.6µM*,?
Brc1cccc(-c2nnc3n2CCCCC3)c1,-1.4%,-10.6%,-9.0%
COc1ccc(NC(=S)N/N=C/c2cccn2Cc2ccc(F)cc2)cc1,-11.7%,18.5%,0.9%
Cc1c(Cl)cccc1NC(=O)CC(Cc1ccccc1)C(=O)O (stereo not drawn),2.7%,2.7%,·
CN(CCc1ccccn1)C(=O)CCC1CCCN(C(=O)c2ccc3c(c2)OCCO3)C1 (stereo not drawn),2.2%,30.4%,-1.1%
CC(C(=O)N1CCN(Cc2ccc3c(c2)OCO3)CC1)n1cc([N+](=O)[O-])cn1 (stereo not drawn),-10.5%,39.8%,·
CSc1sc(C(=O)N2CCCCC2)c(-c2cccs2)c1C#N,4.1%,21.8%,·
COc1cccc(-c2cc(C(=O)Nc3cccc(O)c3)no2)c1,2.51µM*,0.891µM*,-16.6%
CCCC(=O)Nc1c2c(nn1-c1ccc([N+](=O)[O-])cc1)CS(=O)(=O)C2,1.5%,9.0%,·
S=c1[nH]nc(-c2ccncc2)n1CC1CCCO1 (stereo not drawn),-5.2%,-60.6%,-5.2%
O=C(CC1C(=O)NCCN1CC1CCCCC1)NCCCN1CCOCC1 (stereo not drawn),-5.4%,-23.9%,·
COc1ccc(C2(C(=O)Nc3ccc(C)c(C)c3)CCOCC2)cc1,-1.1%,9.7%,2.3%
CCc1ccccc1N(CC(=O)Nc1cccnc1)S(=O)(=O)c1ccccc1,-1.7%,?,·
C=CCOc1ccc(C2C(C(=O)c3ccco3)=C(O)C(=O)N2c2nnc(C)s2)cc1 (stereo not drawn),0.9%,1.3%,-0.9%
SMILES,VP16 counter,RORgamma inh,Luc counter
CCCNC(=O)c1csc(Nc2cccc3ccccc23)n1,0.3%,25.1%,·
O=C(/C=C/c1c(Cl)cccc1Cl)n1cccn1,11.2µM*,?,0.4%
CC(C)(C)c1cc(/C=N/O)cc(C(C)(C)C)c1O,5.1%,26.4%,13.5%
COc1cc(NC(=O)O[C@@H]2C(=O)c3cc(Br)ccc3O[C@H]2c2ccc3c(c2)OCO3)cc(OC)c1OC,-2.6%,-8.9%,-1.3%
O=C1c2ccccc2NC(c2ccccc2)N1/N=C/c1ccccc1 (stereo not drawn),11.2µM*,10µM*,-3.0%
CCOc1ccc(C(=O)NC(=S)N2CCN(c3ccc(C(F)(F)F)cc3[N+](=O)[O-])CC2)cc1,0.251µM*,0.316µM*,-1.8%
CC1=C(/C=C/C(C)=N\NC(=O)c2ccncc2)C(C)(C)CCC1,?,7.94µM*,-4.9%
CCOc1ccc(NC(=O)Nc2ccccc2C(N)=O)cc1,-5.6%,9.0%,7.08µM*
COc1ccc(CCn2c(-c3ccncc3)n[nH]c2=S)cc1OC,9.2%,-15.4%,1.2%
O=C(NC(=S)NNC(=O)c1ccccc1O)c1ccccc1,-7.6%,11.2µM*,·
CNC(=O)c1c(NC(=O)C2=COCCO2)sc2c1CCCC2,0.7%,32.9%,·
COc1ccc(-c2cc(C(F)(F)F)nc(N3CCN(C)CC3)n2)cc1,-10.7%,-0.3%,-8.7%
O=C(NCC1CCCO1)c1nn2c(C(F)(F)F)cc(-c3ccc(Br)o3)nc2c1Br (stereo not drawn),2.7%,?,·
Cc1cc(C)n(C(=O)c2ccc(Cn3nc(C)c(Br)c3C)o2)n1,20.6%,-14.3%,-1.2%

# Screening results as filed in PubChem BioAssay.
